Calls of active or inactive are those of the source. How the calls were made is not given here.
target: fMet-Leu-Phe receptor (Homo sapiens) (UniProt P21462); experiment: human FPR1 ligand displacement single-point test – cell-based, single concentration, selectivity assay for FPRL1 ligand SAR project, SAR follow-up (AID 763); details: FPR1-expressing cells, fluorescent ligand binding inhibition, stronger effect = higher value; at 5.4 µM unless noted
Sequence (P21462 whole entry, looked up): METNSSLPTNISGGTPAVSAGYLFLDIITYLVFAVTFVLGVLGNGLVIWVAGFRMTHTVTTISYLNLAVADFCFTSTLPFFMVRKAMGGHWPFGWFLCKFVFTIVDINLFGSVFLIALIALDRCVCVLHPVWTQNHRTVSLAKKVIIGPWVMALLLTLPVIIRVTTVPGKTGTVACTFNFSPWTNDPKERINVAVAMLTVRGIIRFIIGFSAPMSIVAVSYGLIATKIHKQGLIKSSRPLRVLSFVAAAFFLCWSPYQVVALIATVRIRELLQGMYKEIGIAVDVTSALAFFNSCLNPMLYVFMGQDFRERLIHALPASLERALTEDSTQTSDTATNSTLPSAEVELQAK

inhibition, inactive:
CCOC(=O)N1CCN(c2nc(-c3ccccc3OC)cc(C(F)(F)F)n2)CC1 1%
Cc1ccccc1N1CCN(c2nc(-c3ccccc3)c3cc(Br)ccc3n2)CC1 3.5% [at 4.8 µM]
Fc1ccc(-c2cc(C(F)(F)F)nc(N3CCN(c4ccccc4)CC3)n2)cc1 -1% [at 5.5 µM]
CC(N)C(=O)N1CCN(c2nc(-c3ccccc3)c3cc([N+](=O)[O-])ccc3n2)CC1 (stereo unspecified) -1.4% [at 5.5 µM]
Fc1ccc(-c2cc(C(F)(F)F)nc(N3CCN(Cc4ccccc4)CC3)n2)cc1 0% [at 5.3 µM]
COc1ccc(-c2cn3cccnc3n2)cc1NC(=O)c1cccc(C)c1 -4.1% [at 6.2 µM]
O=C1CC(c2ccco2)Cc2nc(N3CCN(Cc4ccccc4)CC3)ncc21 (stereo unspecified) 5.5% [at 5.7 µM]
O=C(c1ccccc1)N1CCN(c2nc(-c3ccccc3)c3cc([N+](=O)[O-])ccc3n2)CC1 -6% [at 5.1 µM]
CCOC(=O)N1CCN(c2nc(-c3cccc(Cl)c3)c3c(n2)-c2ccccc2OC3)CC1 3.2% [at 4.9 µM]
CCOC(=O)N1CCN(c2nc(-c3ccc(OC)c(OC)c3)cc(C(F)(F)F)n2)CC1 4.1% [at 5.1 µM]
COc1ccc(-c2cn3cccnc3n2)cc1NC(=O)Cc1ccccc1 -1.4% [at 6.2 µM]
COc1ccc(-c2nc(N3CCN(Cc4ccc(Cl)cc4)CC3)[nH]c(=O)c2C#N)cc1 -5.9% [at 5.1 µM]
CC1CCc2nc(N3CCN(Cc4ccccc4)CC3)nc(C(F)(F)F)c2C1 (stereo unspecified) 4.7% [at 5.7 µM]
COc1ccccc1-c1cc(C(F)(F)F)nc(N2CCN(Cc3ccccc3)CC2)n1 1.1% [at 5.2 µM]
COc1ccc(-c2cn3cccnc3n2)cc1NC(=O)C1CCCCC1 3.2% [at 6.3 µM]
COc1ccc(-c2cc(C#N)nc(N3CCN(c4ccccc4)CC3)n2)cc1 2.6% [at 6 µM]
CC1(C)CC(=O)c2cnc(N3CCN(Cc4ccc5c(c4)OCO5)CC3)nc2C1 11.3% [at 5.6 µM]
CC(C)(C)OC(=O)N1CCN(c2nc(-c3ccccc3)c3cc([N+](=O)[O-])ccc3n2)CC1 -8.4% [at 5.1 µM]
COc1ccc(-c2cn3cccnc3n2)cc1NC(=O)c1ccccc1C(F)(F)F -3.2%
O=C(O)CCC(=O)N1CCN(c2nc(-c3ccccc3)c3ccccc3n2)CC1 6.1% [at 5.7 µM]
CCOC(=O)N1CCN(c2nc(-c3ccccc3)c3cc(C)ccc3n2)CC1 -2.1% [at 5.9 µM]

— PubChem BioAssay AID763 (NMMLSC, 2007)
